Pf growth 48h: P. falciparum growth inhibition at 48 hours (one generation) | P. falciparum luciferase growth in erythrocytes, 48 h | Potency, µM (highest dose often 28.7 µM), without a hit: top-dose activity change, negative = inhibition, hits mostly inhibitors | 5.9% of 310,000 active | AID 504832; also: potency is read from the fitted curve at half-maximal effect; % is scaled to controls: 0 for no effect and ±100 for the full control effect
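Cell-based growth assay: transgenic P. falciparum expressing firefly luciferase, cultured in red cells within RPMI 1640 containing 0.5% w/v Albumax, 24 mM bicarbonate and gentamycin. A drop in luciferase activity indicates inhibition.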
Pf growth 96h: P. falciparum growth inhibition at 96 hours. P. falciparum luciferase reporter growth, 96 h. AID 504834. 6.9% of 320,000 active. Potency, µM (highest dose often 28.7 µM), without a hit: at the highest dose activity change, negative = inhibition, actives largely listed as inhibitors; also: potency is read from the fitted curve at half-maximal effect; % is scaled to controls: 0 for no effect and ±100 for the full control effect
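96 h incubation, 37 C, 5% CO2, of luciferase-reporter P. falciparum-infected RBCs (2% hematocrit, 0.05% parasitemia final) with test compounds; endpoint luminescence.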
Shiga toxin inh: inhibitors of Shiga toxin in Vero cells. Vero cells, Shiga toxin protein synthesis inhibition reporter. inhibition, % at 38.7 µM. 9.2% of 290,000 active; in the data active = inhibition mostly above about 28%, no sharp cut-off; inactive = mostly below about 43%; also: 0% is about no effect
CHX counter: affects cycloheximide protein synthesis inhibition readout, counter-screen. max response, %. 12% of 300,000 active. cell reporter, cycloheximide protein synthesis inhibition counterscreen; in the data active = max response mostly above about 13%, no sharp cut-off; inactive = mostly below about 14%; also: read at 38.3 µM for the half of the compounds with a filed dose; 0% is about no effect
* marks the source's active call; other numbers are inactive results; i = inactive; ? = inconclusive; nt = no result shown; [ ] = dose if it differs, or a comment. Rows were chosen to be rich in hits. Some 21% of all compounds tested hit in one or more screens of this group. Unless noted, calls follow the shape of the dose curve; as a rule, active = well fitted inhibition curve with a large enough effect; inconclusive = small, poorly fitted or top-dose-only effect, or another doubt; inactive = no such curve, though single readings can be large or run the other way.

SMILES	Pf growth 48h	Pf growth 96h	Shiga toxin inh	CHX counter
Cc1nn(-c2ccccc2)c(N2CCCC2)c1/C=N/NC(=S)Nc1cc(C(F)(F)F)ccc1Cl	12µM*	4.1µM*	20	-4
Cc1cc(/C=N\NC(=O)COc2cccc3cccnc23)c(C)n1-c1ccccc1	?	6.6µM*	64*	31*
COc1cc(/C=N\NC(=O)C2CC3C=CC2C3)ccc1O (stereo not drawn)	27%	-5%	36	13
CNC(C)C(=O)NC(C(=O)N1CCCC1C(=O)Nc1ccc2ncccc2c1)C(C)C (stereo not drawn)	41%	11%	nt	nt
O=C(CN1CCN(Cc2ccccc2)CC1)NNC(=O)c1ccccc1	-10%	?	nt	nt
CC(=O)N1CCc2c(sc(NC(=O)c3ccc([N+](=O)[O-])o3)c2C#N)C1	53%	?	82*	30
C/C(=N\NC(=O)c1ccc(CSc2nc(C)cc(C)n2)cc1)c1ccco1	?	?	5	-2
Cc1oc(-c2cccc(Cl)c2)nc1CN1CCC(C(=O)NCc2cccnc2)CC1	2.6µM*	29%	22	2
COC(=O)C(NC=O)C(O)(Cc1ccccc1)C(F)(F)F (stereo not drawn)	46%	-11%	74*	57*
CCc1ccc(-n2c(C)n[nH]c2=S)cc1	28%	16%	39	-6
O=C(Nc1nc(-c2ccc(-c3ccccc3)cc2)cs1)C1CCCO1 (stereo not drawn)	nt	119%	16	22
CC(C)C(=O)N1CCN(c2ccc(NC(=S)NC(=O)c3cc4ccccc4o3)cc2)CC1	0%	5.2µM*	75*	33*
COc1ccc(OC)c(NC(=O)C(=O)NNC(=O)C23CC4CC(CC(C4)C2)C3)c1	?	0%	18	1
Cc1ccc(OCCN2CCOCC2)cc1C	11%	?	40	17*
Cc1ccc(S(=O)(=O)CC(CN2CCOCC2)N2CCOCC2)cc1 (stereo not drawn)	0%	-18%	-6	-1
O=C(Cc1cccs1)N/N=C/C(Br)=C/c1ccccc1	126%	15%	77*	51*
Cc1cccn2c(=O)c(/C=C3\SC(=S)NC3=O)c(NCCCN3CCOCC3)nc12	13µM*	?	-3	0
CCOC(=O)Oc1ccc2c(=O)c(Oc3cc(C)cc(C)c3)coc2c1	20%	26%	-17	1
CCCCc1nc(S(=O)(=O)c2ccc(Cl)cc2)c(N2CCOCC2)o1	51%	-26%	34*	27*
COc1ccc(NC2c3ccccc3C(=O)N2Cc2ccc3c(c2)OCO3)cc1 (stereo not drawn)	?	-20%	-28	1
COc1cc2c(cc1NC(=O)c1cccnc1)CCCC2	14%	?	23	20*
Cc1ccc(-n2ncc3c2CC(C)(C)CC3NC(=O)CCCN2CCCC2=O)cc1 (stereo not drawn)	-19%	?	-7	1
CC(=O)OCCNC(=O)c1cc2ccccc2oc1=O	13%	1.7µM*	-9	6
C[C@@H]1CC[C@]2(C(=O)O)CC[C@]3(C)C(=CCC4[C@@]5(C)C[C@@H](O)[C@H](O)[C@@](C)(CO)C5[C@H](O)C[C@]43C)C2[C@H]1C (stereo partly drawn)	nt	nt	-7	-6
COc1ccccc1C(=O)OCC(=O)NC(=O)NC1CCCCC1	1%	-12%	nt	nt
SMILES	Pf growth 48h	Pf growth 96h	Shiga toxin inh	CHX counter
CC(C)CNC(=S)NNC(=O)c1csc2c1CCC(C)C2 (stereo not drawn)	nt	6.6µM*	-5	3
Cc1ccccn1	-8%	-22%	nt	nt
Cc1cccc(C)c1OCc1cc(C(=O)N(C)Cc2nc3ccccc3[nH]2)no1	-15%	-3%	21	13
COc1ccc(-c2cc(C(=O)Nc3ccc(C(N)=O)cc3)c3ccccc3n2)cc1OC	?	3.7µM*	45	14*
CC(C)[C@H](NC(=O)c1ccccc1)C(=O)OCC(=O)N1CCN(C(=O)c2ccco2)CC1	0%	46%	16	-1
O=C(NCC1COCCO1)c1ccc2nc(Cc3cccc(Cl)c3)oc2c1 (stereo not drawn)	1%	?	52*	51*
Cc1cccc(CC(C)NC(=O)c2oc3c(F)cccc3c2C)n1 (stereo not drawn)	12%	?	29*	15*
COc1ccc2c(c1)C(=O)N(Cc1ccccc1)C(=O)C2(C)C	?	?	2	-3
Cc1cc(C)c(S(=O)(=O)c2c(C)cccc2C)c(Cl)n1	-12%	-29%	2	-3
CCCn1nc(C(=O)N2CCc3ccccc3C2)c2ccccc2c1=O	?	0%	-11	-7
CCOC(=O)C1=C(C)NC2=C(C(=O)c3ccccc32)C1c1ccc([N+](=O)[O-])o1 (stereo not drawn)	13µM*	?	17	12
CCOC(=O)N1CCN(c2ccc(S(=O)(=O)N(Cc3ccccc3)Cc3ccccc3)cn2)CC1	13µM*	-29%	-4	-1
O=C1/C(=C\c2ccco2)CCC/C1=C\c1ccco1	187%	?	10	-2
CCc1cccc2c(N=O)c(O)[nH]c12	17%	22%	-14	-1
O=C(Nc1cccc(-c2nn[nH]n2)c1)c1ccc(Cl)s1	-12%	?	-8	-1
CN=CC1=C(O)CC(C)(C)CC1=O	-6%	-10%[5.75 µM]	-21	2
CCn1ncc(Cl)c1C(=O)Nc1cc([N+](=O)[O-])ccc1OC	35%	29%	-3	-3
O=C(c1nc2ccc(Cl)cn2c1CNCCc1cnccn1)N1CCCCCCC1	41%	45%	18	-6
c1ccc2oc(SCc3cn4ccccc4n3)nc2c1	97%	-19%	65*	52*
CSc1cccc(NS(=O)(=O)c2cc(Br)cnc2N)c1	21%	30%	-7	-2
Cc1ccc(NS(=O)(=O)c2ccc3c(c2)NC(=O)CCS3)c(Br)c1	6.6µM*	?	6	16
N#Cc1cc(-c2ccccc2)[nH]c1-c1nccc2ccccc12	9%	?	9	6
O=C(NCCc1ccccc1)c1cc2ccccc2oc1=O	3%	9.3µM*	-8	-4
CC(/C=C/c1ccc(O)cc1)=N/O	?	?	28*	19*
C#CCOCCOCCOCCNc1nc(N2CCN(C(=O)CCCCCCCCCCNC(=O)Cn3cc(CCCCCN)nn3)CC2)nc(N2CCN(C(=O)CCCCCCCCCCNC(=O)[C@@H](CCC(=O)O)n3cc(CCCCCN)nn3)CC2)n1	13µM*	?	nt	nt
SMILES	Pf growth 48h	Pf growth 96h	Shiga toxin inh	CHX counter
Cc1csc(N/N=C/c2ccccc2F)n1	289%	-22%	56*	38*
CCCC(C(=O)NC1CCCC1)N(Cc1ccc2c(c1)OCO2)C(=O)c1snc(C(N)=O)c1N (stereo not drawn)	nt	9.3µM*	-9	-2
CCOC(=O)N1CCN(C(=O)Nc2cccc(Cl)c2)CC1	nt	12µM*	-7	-1
COc1cc(/C=N/Nc2cccc3cccnc23)cc(OC)c1O	?	7%	69*	34*
Cc1ccc(C(=O)/C=C/Nc2ccccc2C(N)=O)o1	108%	65%	83*	54*
COc1cccc(-c2nnc(NC(=O)C(C)C)o2)c1	3%	42%	56	9
CCN(CC)CCNC(=O)c1cccc(NC(=O)C(=O)c2cc(Br)ccc2NC(C)=O)c1	10µM*	?	-12	-4
CCOC(=O)c1ccc(NC(=O)COC)cc1	48%	15µM*	35*	11*

Bioassay records deposited in PubChem BioAssay by National Center for Advancing Translational Sciences (NCATS).
